About 79,000 compounds went through this panel and 15% of them were active in at least one assay; those are over-represented in the sample as a whole. Activity calls are given as the source filed them. No stated cut-off is given here; in the data, active means growth inhibition above about 70%; inactive means the rest.
Assay: NCI Yeast Anticancer Drug Screen. Data for the cln2 rad14 strain (AID 165);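 further: 0% = growth equal to vehicle treated cultures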
Settings: S. cerevisiae cln2 rad14 strain, at 50.0 µM, hits give high values
How it was run: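 The screen exposed genetically defined yeast (cln2 rad14) to test compounds and scored growth inhibition relative to vehicle-treated controls.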

| SMILES | growth inhibition |
| --- | --- |
| CC(C)C1CCC2(CC1)CCN(CCCN(C)C)CC2 | -23.6% (inactive) |
| CC1=CC(=O)OC(=O)/C1=C/c1ccc(N(C)C)cc1 | 19.7% (inactive) |
| CCN(CC)c1ccc2cc(-c3nc4ccccc4[nH]3)c(=O)oc2c1 | 3.15% (inactive) |
| C1=C(c2ccccc2)NC2=N[C@H]3CCCC[C@@H]3N2C1c1ccccc1 (stereo not given in full) | -7.55% (inactive) |
| Cc1cc2c(c(C)c1O)C(C)(C)CN2C(=O)C(C)(C)C | -8.85% (inactive) |
| COC(=O)CCCC(NC(=O)c1ccc([N+](=O)[O-])cc1)C(=O)OC (stereo not given) | 5.45% (inactive) |
| Cc1[nH]c2ccc([N+](=O)[O-])cc2c1C | 26.4% (inactive) |
| Nc1cn(Cc2ccccc2)c(=O)n(Cc2ccccc2)c1=O | -57.5% (inactive) |
| CN1CCC(OC(=O)C(O)C2CCCCC2)CC1 (stereo not given) | 31.2% (inactive) |
| CC(C=O)C1CCCCC1 (stereo not given) | 7.4% (inactive) |
| Cc1ccc(NC(=O)Nc2cccc(Cl)c2C)cc1C | -1.85% (inactive) |
| C/C(=C/c1c(C)[nH]c(=O)[nH]c1=O)C(=O)O | -29.8% (inactive) |
| CCN(CC)Cc1cc(Nc2nc(/C=C/c3ccccc3)nc3ccccc23)ccc1O | 13.9% (inactive) |
| O=[N+]([O-])c1ccc(OCCO)c([N+](=O)[O-])c1 | -11.5% (inactive) |
| O=C(O)c1ccccc1/C=N\NC1=NCCCCN1 | 20.2% (inactive) |
| COc1ccc(-c2onc(-c3ccc([N+](=O)[O-])cc3)c2C2=NCCCN2)cc1 | 12.7% (inactive) |
| COCn1c2ccc(OC(C)=O)cc2c2c(=O)oc(N(C)C)nc21 | -5.5% (inactive) |
| O=C(CCl)OCC(CCl)OC(=O)CCl (stereo not given) | -15.2% (inactive) |
| CC(C)Cn1cnc2c(Cl)nc3ccccc3c21 | 0.25% (inactive) |
| CCOC(=O)c1nc(SC)sc1NC(=O)c1ccc(OC)cc1 | 6.2% (inactive) |

| SMILES | growth inhibition |
| --- | --- |
| CC1(C)C=Cc2c(ccc(C(=O)Cc3ccccc3)c2O)O1 | -8.1% (inactive) |
| C=CCN1C(C)(C)NC(=S)C1(C)C | -5% (inactive) |
| CCOC(=O)COc1cc2c(cc1C(C)c1cc(OC)c(OC)c(OC)c1)OCO2 (stereo not given) | 18.1% (inactive) |
| CCN(CC)c1ncnc2n[nH]nc12 | -27.9% (inactive) |
| C/C(=C(/C)c1cc[n+](C)cc1)c1cc[n+](C)cc1 | 44.4% (inactive) |
| O=C(O)c1ccc(Cl)cc1[N+](=O)[O-] | 19.9% (inactive) |
| CCOc1ccc(CCC(=O)O)cc1 | 2.8% (inactive) |
| CCOc1ccc(C(=O)C=O)cc1 | -0.7% (inactive) |
| CC1(C)C(N)C(C)(C)C1N (stereo not given) | 11.8% (inactive) |
| CCOC(=O)c1c(OC)c(-c2ccccc2)c(=O)n2c3ccccc3n(C)c12 | -4.1% (inactive) |
| CC1=C(O[Si](C(C)C)(C(C)C)C(C)C)C2CC1(OS(=O)(=O)C(F)(F)F)[C@H]1C(=O)N(c3ccccc3)C(=O)[C@@H]21 (stereo not given in full) | 17.4% (inactive) |
| O=S1(=O)C(c2ccccc2)C(N2CCCCC2)C1C1CC2c3ccccc3C1c1ccccc12 (stereo not given) | -28% (inactive) |
| c1cc(N2CCOCC2)ccc1Cc1ccc(N2CCOCC2)cc1 | 0.45% (inactive) |
| Nc1nc(N)c(N2CCN(Cc3ccccc3)CC2)c(Cl)n1 | 18.9% (inactive) |
| C=Cn1c2ccccc2c2ccccc21 | 15.2% (inactive) |
| CC(C)[C@@H]1CC[C@@H](C)C[C@H]1OC(=O)c1c2n(c3ccccc13)C[C@H]1OC(C)(C)O[C@@H]21 | 22.9% (inactive) |
| CC1(C)CO/C(=C/C(=O)c2ccccc2)N1C(=O)c1ccccc1 | 1.55% (inactive) |
| Nc1nc(N)c2c(n1)NCN(OCOc1ccc(Cl)cc1)C2 | -21.8% (inactive) |
| CCC(C(=O)O)C(=O)O.[NH-]CC1CCCC[N-]1.[Pt+2] | 7.95% (inactive) |
| CC1=NN(C(=O)c2ccccc2O)C(=O)/C1=C/c1cccc([N+](=O)[O-])c1 | 28.1% (inactive) |

Assay: NCI Yeast Anticancer Drug Screen. Data for the bub3 strain (AID 167)
Settings: S. cerevisiae bub3 mutant strain, at 50.0 µM, hits give high values
How it was run: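 Whole-cell yeast assay. The mutant strain was incubated with compounds, and growth inhibition was determined by comparison with vehicle-treated cells.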

| SMILES | growth inhibition |
| --- | --- |
| CC(C)C1CCC2(CC1)CCN(CCCN(C)C)CC2 | 7.25% (inactive) |
| CC1=CC(=O)OC(=O)/C1=C/c1ccc(N(C)C)cc1 | 23% (inactive) |
| CCN(CC)c1ccc2cc(-c3nc4ccccc4[nH]3)c(=O)oc2c1 | 11.1% (inactive) |
| C1=C(c2ccccc2)NC2=N[C@H]3CCCC[C@@H]3N2C1c1ccccc1 (stereo not given in full) | 33.8% (inactive) |
| Cc1cc2c(c(C)c1O)C(C)(C)CN2C(=O)C(C)(C)C | 2.1% (inactive) |
| COC(=O)CCCC(NC(=O)c1ccc([N+](=O)[O-])cc1)C(=O)OC (stereo not given) | 13.7% (inactive) |
| Cc1[nH]c2ccc([N+](=O)[O-])cc2c1C | 25.4% (inactive) |
| Nc1cn(Cc2ccccc2)c(=O)n(Cc2ccccc2)c1=O | 8.95% (inactive) |
| CN1CCC(OC(=O)C(O)C2CCCCC2)CC1 (stereo not given) | 19.9% (inactive) |
| CC(C=O)C1CCCCC1 (stereo not given) | 8.95% (inactive) |
| Cc1ccc(NC(=O)Nc2cccc(Cl)c2C)cc1C | 8.45% (inactive) |
| C/C(=C/c1c(C)[nH]c(=O)[nH]c1=O)C(=O)O | 8.75% (inactive) |
| CCN(CC)Cc1cc(Nc2nc(/C=C/c3ccccc3)nc3ccccc23)ccc1O | -6.7% (inactive) |
| O=[N+]([O-])c1ccc(OCCO)c([N+](=O)[O-])c1 | -0.15% (inactive) |
| O=C(O)c1ccccc1/C=N\NC1=NCCCCN1 | -27.6% (inactive) |
| COc1ccc(-c2onc(-c3ccc([N+](=O)[O-])cc3)c2C2=NCCCN2)cc1 | -1.95% (inactive) |
| COCn1c2ccc(OC(C)=O)cc2c2c(=O)oc(N(C)C)nc21 | -11.6% (inactive) |
| O=C(CCl)OCC(CCl)OC(=O)CCl (stereo not given) | 41.6% (inactive) |
| CC(C)Cn1cnc2c(Cl)nc3ccccc3c21 | 33.5% (inactive) |
| CCOC(=O)c1nc(SC)sc1NC(=O)c1ccc(OC)cc1 | 17.7% (inactive) |

| SMILES | growth inhibition |
| --- | --- |
| CC1(C)C=Cc2c(ccc(C(=O)Cc3ccccc3)c2O)O1 | 16% (inactive) |
| C=CCN1C(C)(C)NC(=S)C1(C)C | -6% (inactive) |
| CCOC(=O)COc1cc2c(cc1C(C)c1cc(OC)c(OC)c(OC)c1)OCO2 (stereo not given) | 34% (inactive) |
| CCN(CC)c1ncnc2n[nH]nc12 | -28.5% (inactive) |
| C/C(=C(/C)c1cc[n+](C)cc1)c1cc[n+](C)cc1 | 56.3% (inactive) |
| O=C(O)c1ccc(Cl)cc1[N+](=O)[O-] | 0.5% (inactive) |
| CCOc1ccc(CCC(=O)O)cc1 | -6.1% (inactive) |
| CCOc1ccc(C(=O)C=O)cc1 | 9.55% (inactive) |
| CC1(C)C(N)C(C)(C)C1N (stereo not given) | 17.1% (inactive) |
| CCOC(=O)c1c(OC)c(-c2ccccc2)c(=O)n2c3ccccc3n(C)c12 | -1.1% (inactive) |
| CC1=C(O[Si](C(C)C)(C(C)C)C(C)C)C2CC1(OS(=O)(=O)C(F)(F)F)[C@H]1C(=O)N(c3ccccc3)C(=O)[C@@H]21 (stereo not given in full) | 5.2% (inactive) |
| O=S1(=O)C(c2ccccc2)C(N2CCCCC2)C1C1CC2c3ccccc3C1c1ccccc12 (stereo not given) | 28.9% (inactive) |
| c1cc(N2CCOCC2)ccc1Cc1ccc(N2CCOCC2)cc1 | -17.6% (inactive) |
| Nc1nc(N)c(N2CCN(Cc3ccccc3)CC2)c(Cl)n1 | 18.3% (inactive) |
| C=Cn1c2ccccc2c2ccccc21 | -6.75% (inactive) |
| CC(C)[C@@H]1CC[C@@H](C)C[C@H]1OC(=O)c1c2n(c3ccccc13)C[C@H]1OC(C)(C)O[C@@H]21 | 15.2% (inactive) |
| CC1(C)CO/C(=C/C(=O)c2ccccc2)N1C(=O)c1ccccc1 | 4% (inactive) |
| Nc1nc(N)c2c(n1)NCN(OCOc1ccc(Cl)cc1)C2 | 7.75% (inactive) |
| CCC(C(=O)O)C(=O)O.[NH-]CC1CCCC[N-]1.[Pt+2] | -39.5% (inactive) |
| CC1=NN(C(=O)c2ccccc2O)C(=O)/C1=C/c1cccc([N+](=O)[O-])c1 | 61.1% (inactive) |

— PubChem BioAssay (NCI)
